Screening data deposited in PubChem BioAssay by National Center for Advancing Translational Sciences (NCATS).
Sampled rows, rich in hits. Any-hit rate of the full collection: about 19%.
IL-1B inflam inh: blocks inflammasome-driven IL-1 beta release. activity change, % at 57.5 µM. THP-1 LPS/ATP IL-1B secretion, AlphaLISA, 16 h; stronger effect = lower value. 360,000 tested, 4.7% active. AID 743279; in the data active = activity change below about -50%; inconclusive = mostly about -30% to -49%
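THP-1 cells pretreated 1 hr with compounds (up to 57.5 uM final), then stimulated with LPS (250 ng/mL final) plus ATP (1.25 mM final); secreted IL-1B measured by AlphaLISA after 16 hr, decreased signal indicating inhibition.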
DT40 TDP1 CPT: DT40-hTDP1 cell growth loss with CPT; AID 686979; chicken DT40 Tdp1-/-;hTDP1 cells + 20 nM CPT, ATP luminescence, 48 h; 420,000 tested, 12% active; Potency, µM (titrated, usually from 46.2 µM), for inactives: at the top dose activity change, negative = growth inhibition, actives largely listed as inhibitors; note: potency is the fitted concentration of half-maximal effect; nearly all actives have a fitted effect of over 55% in size
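Cell growth measured by CellTiter-Glo luminescence after a minimum 48 h, 37 C compound exposure with 20 nM CPT in Tdp1-knockout DT40 cells stably expressing hTDP1, seeded 400/well; qHTS titration format.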
uPA surface inh: blocks generation of uPA at the cell surface; cell surface uPA generation assay, qHTS; Potency, µM (top dose mostly 38.3 µM), for inactives: top-dose activity change, negative = inhibition, usual class: inhibitors; 330,000 tested, 0.31% active; AID 540303; active = well fitted inhibition curve with a large enough effect; inconclusive = small, poorly fitted or top-dose-only effect; inactive = no such curve, though single readings can be large or run the other way; tested in mouse RAW 264.7 cells; note: potency is the fitted concentration of half-maximal effect; nearly all actives have a fitted effect of over 55% in size
TDP1 cell noCPT: qHTS for Inhibitors of human tyrosyl-DNA phosphodiesterase 1 (TDP1): qHTS in cells in absence of CPT | DT40 Tdp1-/- hTDP1 cells, no CPT, ATP luminescence, 48 h | Potency, µM (top dose mostly 46.2 µM), inactives show at the top dose activity change, negative = growth inhibition, actives largely listed as inhibitors | 420,000 tested, 15% active; note: potency is the fitted concentration of half-maximal effect; nearly all actives have a fitted effect of over 55% in size
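Growth of hTDP1-complemented DT40 Tdp1-knockout cells is measured by ATP luminescence after at least 48 hr compound exposure at 37 °C, with DMSO substituting for the 20 nM CPT used in the parallel screen.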
HT1080 IDH1KD tx: HT-1080 IDH1 knockdown cell toxicity (counter line). 360,000 tested, 2% active. AID 686971. Potency, µM (doses to about 46.1 µM), for inactives: top-dose activity, negative = toxicity, usual class: cytotoxic. HT-1080 IDH1 knockdown viability, ATP luminescence, 48 h;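 note: potency is the fitted concentration of half-maximal effect; 0% = DMSO wells and -100% = cell-free medium wells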
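Viability of IDH1-knockdown HT-1080 fibrosarcoma cells was assessed by CellTiter-Glo after 48 h at 37 °C with titrated compound; concentration-effect curves were classified by fit quality and response size.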
HT1080-NT tox: kills 2HG-producing HT-1080-NT fibrosarcoma cells. HT-1080-NT fibrosarcoma viability, CellTiter-Glo ATP luminescence, 48 h. AID 686970. Potency, µM (titrated, usually from 46.1 µM), for inactives: at the highest dose activity, negative = less viability, most hits filed as cytotoxic. 360,000 tested, 1.6% active;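 note: NT is the 2HG producing partner of a matched IDH1 knockdown line; potency is the fitted concentration of half-maximal effect; 0% = DMSO-treated cells and -100% = media-only wells without cells; nearly all actives have a fitted effect of over 55% in size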
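HT-1080-NT fibrosarcoma cells (2HG-overproducing), 750 cells/well in RPMI with 5% FBS, dosed after 2 h and incubated 48 h at 37C. CellTiter-Glo luminescence normalized to DMSO and no-cell wells; concentration-response curves fitted and classed.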
Active calls of the source: *; ? = inconclusive; · = not tested or not shown. Unless noted, calls come from the whole dose curve; as a rule, active = well fitted curve in the direction sought with a large enough effect; inconclusive = small, poorly fitted or top-dose-only effect, or another doubt; inactive = no such curve, though single readings can be large; an effect the other way counts as inactive or inconclusive. Unless noted, % is set by controls: 0 for no effect and ±100 for the full control effect.

SMILES	IL-1B inflam inh	DT40 TDP1 CPT	uPA surface inh	TDP1 cell noCPT	HT1080 IDH1KD tx	HT1080-NT tox
CCOC(=O)[C@]12CCC=C1N(Cc1ccc3c(c1)OCO3)C(=O)[C@H](CC(=O)NCc1cccc3ccccc13)C2	-60*	?	·	?	?	?
Cn1cnc(S(=O)(=O)N2CCCCC2c2cc(C(=O)Nc3cccc4c3CCCC4)no2)c1 (configuration not stated)	30	21µM*	·	13µM*	-4%	1%
Cn1c(CSCc2ccc(Cl)c(Cl)c2)n[nH]c1=S	-5	?	9%	23µM*	-3%	7%
CCN(CC)S(=O)(=O)c1cccc(NC(=O)C2SC(=Nc3ccc(C)cc3C)C(C(=O)NCC3CCCO3)=C2N)c1 (configuration not stated)	0	?	-2%	23µM*	-20%	-1%
COc1ccc(C2CC(c3c(O)cc(C)oc3=O)=NCCS2)c(OC)c1 (configuration not stated)	-8	0.46µM*	-12%	0.021µM*	1.3µM*	1.3µM*
CC(C)CC1=NN(C(=O)c2ccco2)C(O)(C(F)(F)F)C1 (configuration not stated)	4	-17%	5%	?	25%	6%
Cc1cc(=O)[nH]c(N/N=C/c2sccc2C)n1	1	3%	3%	7%	0%	-1%
O=C(Nc1ccc2nc(-c3ccco3)[nH]c2c1)c1ccco1	22	?	-2%	?	-8%	-10%
Cc1cccc(NC(=O)c2c(O)c3ccccc3n(C)c2=O)c1	8	?	8%	15µM*	-8%	-8%
O=C(COc1ccc(Cl)cc1Cl)N1CCN(C(=O)c2ccco2)CC1	-15	0%	-4%	-10%	1%	5%
Cc1ccccc1NC(=S)N1CCN(c2ccccc2Cl)CC1	3	15µM*	1%	12µM*	-9%	-8%
Cc1ccc(S(=O)(=O)N2CCCCC2)cc1NC(=O)COC(=O)c1ccccc1F	30	-23%	-1%	-17%	-9%	4%
Cc1ccc(-n2ncc3c(N4CCC5(CC4)OCCO5)ncnc32)c(C)c1	-14	12µM*	6%	15µM*	-10%	?
Cc1nc2ccccc2nc1-c1csc(-c2ccccc2)n1	·	13µM*	·	11µM*	·	·
COc1ccc(NC(=O)CSc2c3c(nc4ccccc24)CCCC3)c(OC)c1	-105*	21µM*	-7%	18µM*	?	?
COc1ccc(-c2noc(CSc3nnc(-c4ccncc4)n3-c3ccccc3)n2)cc1	·	16µM*	·	23µM*	·	·
CCOc1ccc(/C=C/C(=O)Nc2ccc3nc(N(CC)CC)cc(C)c3c2)cc1OC	·	5.2µM*	·	10µM*	·	·
COc1ccccc1CCNC(=O)COc1cccc2c1OC(C)(C)C2	-17	11%	3%	23µM*	-1%	0%
CCOc1ccc(-c2csc(NC(=O)c3cccc(N4C(=O)CCC4=O)c3)n2)cc1	1	?	-2%	-24%	9%	11%
CCOC(=O)Cc1[nH]nc2c1C(c1cccc(OC)c1OC)C(C#N)=C(N)O2 (configuration not stated)	-9	-16%	1%	-7%	4%	1%
COc1ccc(C(=O)N2N=C(c3cccc(NS(C)(=O)=O)c3)CC2c2cccs2)cc1 (configuration not stated)	-26	?	3%	?	?	-16%
CCc1cccc(NC(=O)CCCn2c(=O)[nH]c3ccsc3c2=O)c1	10	7%	-1%	1%	8%	-1%
Cc1nc(C)c(C(=O)NCc2ccc(Cl)cc2)o1	27	?	·	?	-4%	0%
Cc1nc(N2CCCCC2)c2c(-c3cccs3)csc2n1	14	?	7%	?	-19%	-10%
